# According to the supplement of paper PMC3545927:
# Some of the results follow. No count for the full screen is at hand.
# Molecular target: furin, P09958
# Assay: furin cleavage Z-score vs untreated control; higher = more cleavage, active = 3.5 or more, inactive = 1 or less, 8 variable residues between constant flanks
# Procedure, shortened: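 Furin-free reactions served as the baseline for the cleavage Z-score, which is the log read count lowess-adjusted and scaled by median absolute deviation. Counts came from released DNA, adapter-tagged by PCR and sequenced. Purified furin had cut 8-mer peptides fused to a cDNA oligonucleotide on magnetic beads during 7.5, 15 or 30 min at 1:10 enzyme:substrate.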
# 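Note: purified furin at 1:10 enzyme:substrate in 50 mM HEPES pH 7.5.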
# Sequence of furin, P09958 (P09958 whole entry): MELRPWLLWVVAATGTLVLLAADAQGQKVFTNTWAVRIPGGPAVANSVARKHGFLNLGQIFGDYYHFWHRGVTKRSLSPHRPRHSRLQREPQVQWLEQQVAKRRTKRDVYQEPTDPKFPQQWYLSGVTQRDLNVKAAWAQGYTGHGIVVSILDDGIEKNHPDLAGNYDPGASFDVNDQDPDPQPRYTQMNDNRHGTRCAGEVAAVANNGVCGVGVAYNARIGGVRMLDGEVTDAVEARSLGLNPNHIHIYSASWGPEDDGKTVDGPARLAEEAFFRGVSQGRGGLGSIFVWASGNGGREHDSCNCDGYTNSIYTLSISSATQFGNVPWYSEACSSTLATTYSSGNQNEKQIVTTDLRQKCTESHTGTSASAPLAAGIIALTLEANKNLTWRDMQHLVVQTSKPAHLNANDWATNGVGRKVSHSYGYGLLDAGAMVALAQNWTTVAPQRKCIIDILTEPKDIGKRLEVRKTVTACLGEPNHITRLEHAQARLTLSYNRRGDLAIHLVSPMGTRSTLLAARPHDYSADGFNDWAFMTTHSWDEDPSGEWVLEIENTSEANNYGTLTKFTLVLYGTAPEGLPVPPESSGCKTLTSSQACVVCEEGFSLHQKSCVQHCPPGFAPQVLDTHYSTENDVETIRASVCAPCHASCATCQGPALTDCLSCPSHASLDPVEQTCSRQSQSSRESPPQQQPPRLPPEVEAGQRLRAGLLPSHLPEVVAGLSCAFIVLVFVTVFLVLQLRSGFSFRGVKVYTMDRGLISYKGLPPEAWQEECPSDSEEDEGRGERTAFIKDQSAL
Sequence,furin cleavage Z-score (7.5 min),furin cleavage Z-score (15 min),furin cleavage Z-score (30 min)
CARCIRAFCRAGNASASA [FS-2897],-0.211 (inactive),0.945 (inactive),0.335 (inactive)
CARARRQDVKAGNASASA [FS-2649],0.761 (inactive),0.529 (inactive),2.07
CARARRAVDKAGNASASA [FS-2252],6.76 (active),6.96 (active),6.15 (active)
CARCRRALRRAGNASASA [FS-1687],3.87 (active),3.85 (active),7.16 (active)
CAVCAAILRRAGNASASA [HC1109],-1.76 (inactive),-0.361 (inactive),0.614 (inactive)
CARARRAVQKAGNASASA [FS-3149],1.2,0.71 (inactive),1.68
CARARRAIAAAGNASASA [FS-3148],5.95 (active),5.73 (active),4.12 (active)
CARARRVLEAAGNASASA [FS-1685],-0.496 (inactive),-0.739 (inactive),-0.66 (inactive)
CARARRALRRAGNASASA [FS-2130],3.99 (active),4.89 (active),7.04 (active)
CARARRVTDAAGNASASA [FS-2890],-1.51 (inactive),-0.986 (inactive),-0.304 (inactive)
CAAGVGIYLLAGNASASA [HC1661],-0.0484 (inactive),-0.628 (inactive),0.389 (inactive)
CARLHGLSAFAGNASASA [HC1603],-0.521 (inactive),-1.08 (inactive),0.0737 (inactive)
CAFTPCSGSWAGNASASA [HC1827],-0.899 (inactive),-0.656 (inactive),-0.511 (inactive)
CACEMEECSQAGNASASA [HC1800],-0.225 (inactive),0.44 (inactive),-0.298 (inactive)
CARLRKGCGAAGNASASA [FS-2157],-0.162 (inactive),0.798 (inactive),-0.0332 (inactive)
CAQKGRVRRAAGNASASA [FS-78],11.9 (active),10.5 (active),7.65 (active)
CAGKVRLRRAAGNASASA [FS-655],8.27 (active),7.38 (active),7.81 (active)
CALEGRRKRAAGNASASA [FS-938],9.45 (active),10.2 (active),8.2 (active)
CAGKVLIDILAGNASASA [HC1083],-0.625 (inactive),-0.337 (inactive),-0.826 (inactive)
CAAPRRLRRAAGNASASA [FS-7],6.44 (active),6.75 (active),5.94 (active)
CARGVAKAVDAGNASASA [HC754],-0.917 (inactive),0.591 (inactive),0.29 (inactive)
CALWILQASLAGNASASA [HC610],-0.000456 (inactive),2.88,1.52

Sequence,furin cleavage Z-score (7.5 min),furin cleavage Z-score (15 min),furin cleavage Z-score (30 min)
CADCNTCVTQAGNASASA [HC887],0.505 (inactive),-0.795 (inactive),-0.033 (inactive)
CAEVPCHCPSAGNASASA [HC2380],-0.21 (inactive),0.0658 (inactive),-0.42 (inactive)
CASTPCSAHRAGNASASA [HC2573],0.385 (inactive),0.166 (inactive),1.63
CAVLKEVKAAAGNASASA [HC1404],-0.975 (inactive),0.455 (inactive),-0.678 (inactive)
CAWLKRRKRAAGNASASA [FS-1181],11.7 (active),10.8 (active),7.39 (active)
CAYLNRYKRAAGNASASA [FS-635],8.98 (active),9.12 (active),5.24 (active)
CALEGRVRRAAGNASASA [FS-268],10.4 (active),10.8 (active),9.36 (active)
CAGMGRVRRAAGNASASA [FS-27],11.2 (active),10.9 (active),10 (active)
CATIASPKGPAGNASASA [HC705],-0.242 (inactive),-0.653 (inactive),-1.2 (inactive)
CACGKYLFNWAGNASASA [HC1631],-0.792 (inactive),-0.758 (inactive),-0.511 (inactive)
CAPVENLETTAGNASASA [HC759],0.416 (inactive),0.844 (inactive),0.545 (inactive)
CAYDVVCCSMAGNASASA [HC2109],0.403 (inactive),-1.03 (inactive),-0.733 (inactive)
CAPEGRRKRTAGNASASA [FS-1042],7.2 (active),9.98 (active),7.54 (active)
CAPEGRTWAQAGNASASA [HC196],0.395 (inactive),-0.56 (inactive),-1.92 (inactive)
CAVDAETHVTAGNASASA [HC351],-2.06 (inactive),-2.12 (inactive),-1.23 (inactive)
CALSKRSLRDAGNASASA [FS-1373],4 (active),8.19 (active),6.86 (active)
CARRVRSYGQAGNASASA [FS-2084],2.55,4.27 (active),5.55 (active)
CARRKRLPEMAGNASASA [FS-1778],0.399 (inactive),0.463 (inactive),-1.64 (inactive)
CARRKREKTQAGNASASA [FS-3165],5.81 (active),8.48 (active),5.8 (active)
CARRKREVQMAGNASASA [FS-2779],6.69 (active),7.05 (active),7 (active)
CAVSKGWRLLAGNASASA [HC670],0.0516 (inactive),-0.975 (inactive),-0.799 (inactive)
CAWGENDTDVAGNASASA [HC425],-1.56 (inactive),-0.446 (inactive),-2.12 (inactive)
